Test results as given in PubChem BioAssay (Tox21).
Inconclusive results are not listed. Active and inactive are the calls of the source. Unless noted, the call rests on the fitted dose curve; in most records, active means well fitted curve in the direction sought with a large enough effect in the repeat runs; inconclusive means weak or mixed curves; inactive means no such curve, though single readings can be large; an effect the other way counts as inactive or inconclusive.

Experiments:
[1] = qHTS assay to identify small molecule antagonists of the estrogen related receptor (ERR) signaling pathway from Tox21 library - cell viability counter screen (AID 1224834); further: nearly all actives have a fitted effect of over 30% in size
Outline: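 Cytotoxicity of test substances is gauged in the same ERR cells used for the antagonist screen, after 17.5 h of compound treatment at 37 C, by CellTiter-Fluor fluorescence measured after 30 min.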

[2] = molecular target: Luciferin 4-monooxygenase (Photinus pyralis) (UniProt P08659); experiment: qHTS assay to identify small molecule inhibitors of firefly luciferase (AID 1224835); further: nearly all actives have a fitted effect of over 25% in size; further: potency means the concentration at half of the fitted maximal effect
Outline: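 Quantitative HTS format; KM concentrations of both substrates. Purified P. pyralis FLuc activity quantified from luminescence images.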

[3] = qHTS assay to identify small molecule agonists of the constitutive androstane receptor (CAR) signaling pathway - cell viability counter screen (AID 1224836); further: nearly all actives have a fitted effect of over 45% in size
Outline: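 Multiplexed viability check: HepG2-CYP2B6-hCAR cells, 15-point compound dosing, 0.75 uM PK11195 final, 23 h at 37 C, CellTiter-Fluor fluorescence.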

[4] = qHTS assay to identify small molecule antagonists of the constitutive androstane receptor (CAR) signaling pathway - cell viability counter screen (AID 1224837); further: nearly all actives have a fitted effect of over 45% in size
Outline: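 Multiplexed cytotoxicity read-out for the CAR antagonist screen: double-stable HepG2-CYP2B6-hCAR cells co-treated with 50 nM CITCO (final) and compound over 15 concentrations, incubated 23 hr, then assessed by CellTiter-Fluor fluorescence.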

[5] = molecular target: Nuclear receptor subfamily 1 group I member 3 (Homo sapiens) (UniProt Q14994); experiment: qHTS assay to identify small molecule antagonists of the constitutive androstane receptor (CAR) signaling pathway (AID 1224838); further: nearly all actives have a fitted effect of over 40% in size
Outline: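 Compounds were titrated across 15 concentrations onto HepG2 cells double-stably expressing hCAR and a CYP2B6-2.2kb reporter, together with 50 nM CITCO (final). After 24 h at 37 C, luciferase activity was measured by luminescence.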

[6] = molecular target: Nuclear receptor subfamily 1 group I member 3 (Homo sapiens) (UniProt Q14994); experiment: qHTS assay to identify small molecule agonists of the constitutive androstane receptor (CAR) signaling pathway (AID 1224839); further: nearly all actives have a fitted effect of over 15% in size; further: potency means the concentration at half of the fitted maximal effect;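 on activation: HepG2 cells stably carrying human CAR and a CYP2B6 luciferase reporter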
Outline: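 Using human hepatoma HepG2 cells engineered with hCAR and a CYP2B6-2.2kb reporter, 15-concentration compound series were incubated 24 h alongside PK11195 at 0.75 uM final, with luminescence quantified afterwards.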

[7] = qHTS assay to identify small molecule antagonists of the estrogen related receptor signaling pathway with the pleiotropic PPARgamma coactivator (PGC) from Tox21 10K library - cell viability counter screen (AID 1224840; active means well fitted cell-killing curve with a large enough effect in the repeat runs, not every such curve was filed as active; further: nearly all actives have a fitted effect of over 40% in size)
Outline: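 Step one, plate 2,000 PGC/ERR cells per well; step two, incubate 6 h at 37 C/5% CO2; step three, pin-transfer compounds; step four, incubate 17.5 h; step five, add CellTiter-Fluor and read fluorescence after 30 min.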

[8] = qHTS assay to identify small molecule antagonists of the estrogen related receptor signaling pathway with the pleiotropic PPARgamma coactivator (PGC) from Tox21 10K library (AID 1224841; call rule not given here; further: actives are mostly falling curves and most rising ones were filed inactive; nearly all actives have a fitted effect of over 50% in size)
Outline: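 Antagonism in this quantitative HTS is taken from loss of luciferase signal in PGC/ERR cells. Cells (2,000/well) are treated with compounds in DMSO after a 6 h settling period and read by One-Glo luminescence after 18 h.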

[9] = qHTS assay to identify small molecule agonists of the estrogen related receptor signaling pathway with the pleiotropic PPARgamma coactivator (PGC) from Tox21 10K library (AID 1224842); further: nearly all actives have a fitted effect of over 15% in size
Outline: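 PGC/ERR reporter cells (NTP line) were seeded 2,000 per well, rested 6 h at 37 C/5% CO2, then pin-dosed with compounds in DMSO for 18 h at 37 C; luciferase read by One-Glo luminescence after 30 min at room temperature.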

[10] = molecular target: Thyrotropin receptor (Homo sapiens) (UniProt P16473); experiment: qHTS assay to identify small molecule agonists of the thyroid stimulating hormone receptor (TSHR) signaling pathway (AID 1224843; calls by dose curve; further: nearly all actives have a fitted effect of over 45% in size)
Outline: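 Cell line HEK293 with TSHR; density 800/well. Exposure 30 min RT. Readout HTRF cAMP (cAMP-d2/anti-cAMP-cryptate), 1 h RT before reading.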

[11] = qHTS assay to identify small molecule agonists of the hypoxia (HIF-1) signaling pathway - cell viability counter screen (AID 1224844; calls by dose curve; further: nearly all actives have a fitted effect of over 50% in size)
Outline: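 Tox21 10K compounds were added to HRE-bla ME-180 cells (0.5% dialyzed FBS) and incubated 17 hrs at 37C; ATP-based CellTiter-Glo luminescence then reported cell viability in the same wells.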

[12] = qHTS assay to identify small molecule agonists of H2AX (AID 1224845; active means well fitted activation curve with a large enough effect in the signal ratio in the repeat runs, not every such curve was filed as active; the % refers to the signal ratio)
Outline: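 Wild-type CHO-K1 cells plated overnight, then exposed 3 hr at 37C to compounds at 15 concentrations (0.76% DMSO). Lysed, then HTRF anti-pH2AX(S139)-cryptate/anti-H2AX-d2 detection after 24 hr at room temperature; emissions 665 and 620 nm.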

[13] = qHTS assay to identify small molecule agonists of H2AX - cell viability counter screen (AID 1224847; calls by dose curve; further: top concentration of the series differs between compounds; nearly all actives have a fitted effect of over 30% in size)
Outline: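 After overnight plating of 1000 CHO-K1 cells per well, a 15-concentration compound series was applied for 3 hr at 37C. Luminescence from CellTiter-Glo, read following 30 min at room temperature, reflected cell viability.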

[14] = qHTS assay to identify small molecule antagonists of the estrogen related receptor (ERR) signaling pathway from Tox21 library (AID 1224848); further: nearly all actives have a fitted effect of over 50% in size
Outline: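 Screening used an ERR reporter line supplied by NTP, exposed for 18 h at 37 C to library compounds delivered in DMSO. Signal was luciferase luminescence developed with ONE-Glo at room temperature for 30 min.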

[15] = qHTS assay to identify small molecule agonists of the estrogen related receptor (ERR) signaling pathway from Tox21 library (AID 1224849; calls by dose curve; further: nearly all actives have a fitted effect of over 15% in size); details: ERR reporter cell line, ONE-Glo luciferase, 18 h; at 92.4 µM (top of the series) unless noted
Outline: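 Agonist signal is luciferase luminescence from an ERR reporter cell line treated 18 h at 37 C with DMSO-dissolved compounds, read 30 min after ONE-Glo addition at room temperature.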

[16] = qHTS RealTime-Glo MT Cell Viability Assay in HepG2 cells - 24 hour (AID 1224867); further: nearly all actives have a fitted effect of over 50% in size
Outline: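 HepG2 suspension premixed with RealTime-Glo reagents is plated at 600 cells per well and left 5 h at 37 C/5% CO2. Compounds in DMSO then go in, and bioluminescence reflecting viable cell number is recorded over 40 h.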

[17] = qHTS RealTime-Glo MT Cell Viability Assay in HEK293 cells - 32 hour (AID 1224868)
Outline: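 Reads taken at 0, 8, 16, 24, 32 and 40 h from the same wells. HEK293 cells (600/well) carried RealTime-Glo reagents from seeding, with compound added after a 5 h settle at 37 C.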

[18] = A CellTox Green Cytotoxicity Assay to monitor cytotoxicity in HEK293 cells - 0 hour (AID 1224869); further: nearly all actives have a fitted effect of over 50% in size
Outline: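 Cytotoxicity was tracked continuously in HEK293 cells by a DNA-binding dye excluded from viable cells. Compounds were transferred in DMSO 5 h after seeding; fluorescence was recorded at intervals up to 40 h.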

[19] = qHTS RealTime-Glo MT Cell Viability Assay in HepG2 cells - 40 hour (AID 1224870); further: nearly all actives have a fitted effect of over 50% in size; further: potency means the concentration at half of the fitted maximal effect
Outline: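 HepG2 cells mixed with RealTime-Glo MT reagents (NanoLuc plus cell-permeant prosubstrate) were seeded at 600 cells/well, incubated 5 h at 37 C/5% CO2, then pinned with compounds in DMSO; nonlytic luminescence tracked viability during 40 h treatment.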

[20] = qHTS assay to identify small molecule agonists of the hypoxia (HIF-1) signaling pathway (AID 1224846; active means well fitted activation curve with a large enough effect in the signal ratio in the repeat runs, not every such curve was filed as active; the % refers to the signal ratio)
Outline: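 Steps: seed ME-180 HRE-bla cells (2,000/well, 0.5% dialyzed FBS); incubate 5 hrs at 37C; pin-transfer compounds or DMSO; incubate 17 hrs; add LiveBLAzer B/G substrate CCF4-AM; measure reporter activation by FRET.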
On the % scale 0 is the no-effect control and ±100 the full control effect.

Nuclear receptor subfamily 1 group I member 3 (Homo sapiens), sequence (Q14994 whole entry, looked up): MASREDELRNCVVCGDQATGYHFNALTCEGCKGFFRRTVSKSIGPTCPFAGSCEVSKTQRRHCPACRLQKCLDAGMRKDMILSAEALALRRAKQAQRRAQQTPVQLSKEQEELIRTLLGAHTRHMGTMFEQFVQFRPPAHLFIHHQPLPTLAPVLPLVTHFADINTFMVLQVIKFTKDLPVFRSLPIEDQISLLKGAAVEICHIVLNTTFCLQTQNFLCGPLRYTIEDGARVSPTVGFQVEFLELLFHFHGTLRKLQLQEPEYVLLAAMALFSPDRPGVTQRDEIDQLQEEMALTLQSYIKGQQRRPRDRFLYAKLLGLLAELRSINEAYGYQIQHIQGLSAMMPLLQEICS
Thyrotropin receptor (Homo sapiens), sequence (P16473 whole entry, looked up): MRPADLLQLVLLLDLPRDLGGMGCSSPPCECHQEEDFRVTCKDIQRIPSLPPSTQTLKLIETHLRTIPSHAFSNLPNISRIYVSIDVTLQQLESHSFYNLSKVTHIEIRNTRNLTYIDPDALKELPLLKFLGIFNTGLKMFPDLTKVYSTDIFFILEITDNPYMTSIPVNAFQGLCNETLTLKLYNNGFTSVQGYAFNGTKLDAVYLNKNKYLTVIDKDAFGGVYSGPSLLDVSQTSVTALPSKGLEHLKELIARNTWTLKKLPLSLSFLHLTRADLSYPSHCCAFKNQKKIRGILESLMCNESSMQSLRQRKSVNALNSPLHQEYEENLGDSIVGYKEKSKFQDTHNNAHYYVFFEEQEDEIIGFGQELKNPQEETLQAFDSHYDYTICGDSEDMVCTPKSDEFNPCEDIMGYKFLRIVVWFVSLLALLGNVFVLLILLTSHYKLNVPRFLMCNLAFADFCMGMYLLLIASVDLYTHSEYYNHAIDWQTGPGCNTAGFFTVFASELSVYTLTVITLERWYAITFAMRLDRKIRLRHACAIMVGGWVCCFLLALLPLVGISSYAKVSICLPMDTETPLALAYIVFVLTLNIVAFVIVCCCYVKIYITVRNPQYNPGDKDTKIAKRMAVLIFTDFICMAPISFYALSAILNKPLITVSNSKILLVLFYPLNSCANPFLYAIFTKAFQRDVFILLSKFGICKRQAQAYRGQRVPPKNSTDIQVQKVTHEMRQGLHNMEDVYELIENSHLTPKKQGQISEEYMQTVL
Luciferin 4-monooxygenase (Photinus pyralis), sequence (P08659 whole entry, looked up): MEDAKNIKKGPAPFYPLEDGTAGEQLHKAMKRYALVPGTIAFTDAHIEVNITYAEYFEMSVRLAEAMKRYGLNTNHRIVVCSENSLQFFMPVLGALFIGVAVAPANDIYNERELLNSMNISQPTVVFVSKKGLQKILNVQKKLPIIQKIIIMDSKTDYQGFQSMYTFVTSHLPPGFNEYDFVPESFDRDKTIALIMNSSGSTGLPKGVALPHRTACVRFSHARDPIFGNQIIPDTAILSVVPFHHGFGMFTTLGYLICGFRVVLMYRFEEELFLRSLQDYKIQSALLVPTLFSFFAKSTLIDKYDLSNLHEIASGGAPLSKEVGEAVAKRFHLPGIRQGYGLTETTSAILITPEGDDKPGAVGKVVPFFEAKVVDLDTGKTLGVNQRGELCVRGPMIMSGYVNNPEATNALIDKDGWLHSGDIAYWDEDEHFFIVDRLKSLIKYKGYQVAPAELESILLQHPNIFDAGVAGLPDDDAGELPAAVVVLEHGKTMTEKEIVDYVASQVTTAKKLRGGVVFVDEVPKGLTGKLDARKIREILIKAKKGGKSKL

CC(C)[N+](C)(CCC(C(N)=O)(c1ccccc1)c1ccccc1)C(C)C
active: Potency [19] 19 µM
inactive: Potency [1] | Potency [2] | Potency [3] | Potency [4] | Potency [5] | Potency [6] | Potency [7] | Potency [8] | Potency [9] | Potency [10] | Potency [11] | outcome [12] | Potency [13] | Potency [14] | activity change, positive = activation [15] 4.04% [at 42.5 µM] | Potency [16] | Potency [17] | outcome [18]

CCCN1CCC[C@@H]2Cc3[nH]ncc3C[C@H]21
inactive: Potency [1] | Potency [2] | Potency [3] | Potency [4] | Potency [5] | Potency [6] | Potency [7] | Potency [8] | Potency [9] | Potency [10] | Potency [11] | outcome [12] | Potency [13] | Potency [14] | activity change, positive = activation [15] 0.879% [at 42.5 µM] | Potency [16] | Potency [17] | outcome [18] | Potency [19]

CC(C)c1ccc(O)cc1
inactive: Potency [1] | Potency [2] | Potency [3] | Potency [4] | Potency [5] | Potency [6] | Potency [7] | Potency [8] | Potency [9] | Potency [10] | Potency [11] | outcome [20] | Potency [13] | Potency [14] | activity change, positive = activation [15] -0.432% | Potency [16] | Potency [17] | outcome [18] | Potency [19]

CON(C)C(=O)Nc1ccc(Br)c(Cl)c1
inactive: Potency [1] | Potency [3] | Potency [4] | Potency [5] | Potency [7] | Potency [8] | Potency [9] | Potency [10] | Potency [11] | outcome [12] | outcome [20] | Potency [13] | Potency [14] | activity change, positive = activation [15] 0.491% | Potency [16] | outcome [18] | Potency [19]
active: Potency [2] 39.9 µM | Potency [6] 48.6 µM

[P]#[In]
inactive: Potency [1] | Potency [2] | Potency [3] | Potency [4] | Potency [5] | Potency [6] | Potency [7] | Potency [8] | Potency [9] | Potency [10] | Potency [11] | outcome [12] | outcome [20] | Potency [14] | activity change, positive = activation [15] 3.59% | Potency [16] | Potency [17] | outcome [18] | Potency [19]

C[C@]12C=CC(=O)C=C1CC[C@@H]1[C@@H]2CC[C@@]2(C)[C@H]1CC[C@]2(C)O
inactive: Potency [1] | Potency [2] | Potency [3] | Potency [4] | Potency [5] | Potency [6] | Potency [7] | Potency [8] | Potency [9] | Potency [10] | Potency [11] | outcome [20] | Potency [13] | activity change, positive = activation [15] -17.6% [at 42.5 µM] | Potency [16] | Potency [17] | outcome [18] | Potency [19]

Nc1c(Cl)c(F)nc(OCC(=O)O)c1Cl
inactive: Potency [1] | Potency [2] | Potency [3] | Potency [4] | Potency [5] | Potency [6] | Potency [7] | Potency [8] | Potency [9] | Potency [10] | Potency [11] | outcome [20] | Potency [13] | Potency [14] | activity change, positive = activation [15] 0.0677% | Potency [16] | Potency [17] | outcome [18] | Potency [19]

CC(O)CCl (stereo unspecified)
inactive: Potency [1] | Potency [2] | Potency [3] | Potency [4] | Potency [5] | Potency [6] | Potency [7] | Potency [10] | Potency [11] | outcome [12] | outcome [20] | Potency [13] | Potency [16] | Potency [17] | outcome [18] | Potency [19]

O=C(O)C(Cl)Br (stereo unspecified)
inactive: Potency [1] | Potency [2] | Potency [3] | Potency [4] | Potency [5] | Potency [6] | Potency [7] | Potency [10] | Potency [11] | outcome [12] | outcome [20] | Potency [13] | Potency [16] | outcome [18] | Potency [19]

CCCCS(=O)(=O)Cl
inactive: Potency [1] | Potency [2] | Potency [3] | Potency [4] | Potency [5] | Potency [6] | Potency [8] | Potency [9] | Potency [10] | Potency [11] | outcome [12] | outcome [20] | Potency [13] | Potency [14] | activity change, positive = activation [15] -4.82% | Potency [16] | Potency [17] | outcome [18] | Potency [19]

C[C@@H](N)[C@@H](O)c1ccccc1
inactive: Potency [1] | Potency [2] | Potency [3] | Potency [4] | Potency [5] | Potency [6] | Potency [7] | Potency [10] | Potency [11] | outcome [12] | outcome [20] | Potency [13] | Potency [16] | Potency [17] | outcome [18] | Potency [19]

O=CCCl
inactive: Potency [1] | Potency [2] | Potency [3] | Potency [4] | Potency [5] | Potency [6] | Potency [7] | Potency [10] | Potency [11] | outcome [12] | outcome [20] | Potency [13] | Potency [16] | Potency [17] | outcome [18] | Potency [19]

ClCCCCCCCl
inactive: Potency [1] | Potency [2] | Potency [3] | Potency [4] | Potency [5] | Potency [6] | Potency [7] | Potency [10] | Potency [11] | outcome [12] | outcome [20] | Potency [13] | Potency [16] | Potency [17] | outcome [18] | Potency [19]

C[C@H](N)C(=O)c1ccccc1
inactive: Potency [1] | Potency [2] | Potency [3] | Potency [4] | Potency [5] | Potency [6] | Potency [7] | Potency [10] | Potency [11] | outcome [12] | Potency [13] | Potency [16] | Potency [17] | outcome [18] | Potency [19]

ClCCN1CCCC1
inactive: Potency [1] | Potency [2] | Potency [3] | Potency [4] | Potency [5] | Potency [6] | Potency [7] | Potency [10] | Potency [11] | outcome [12] | outcome [20] | Potency [13] | Potency [16] | Potency [17] | outcome [18] | Potency [19]
